Test results reported in ChEMBL document CHEMBL3988442, “University of Dundee, Small-Polar-MMV Screening Library” (2021).

Experiments:
[1] = biological target: T1, Aspartate--tRNA(Asp/Asn) ligase (Mycobacterium tuberculosis (strain ATCC 25618 / H37Rv)) (UniProt P9WFW3); test: Assay for Asp RNA synthetase-1 from Mycobacterium tuberculosis; format: functional; design: scale not given: direction of the effect not stated beside the values; settings: 30 µM; note: in the data most compounds retested in dose-response had high values
T1 sequence (whole entry): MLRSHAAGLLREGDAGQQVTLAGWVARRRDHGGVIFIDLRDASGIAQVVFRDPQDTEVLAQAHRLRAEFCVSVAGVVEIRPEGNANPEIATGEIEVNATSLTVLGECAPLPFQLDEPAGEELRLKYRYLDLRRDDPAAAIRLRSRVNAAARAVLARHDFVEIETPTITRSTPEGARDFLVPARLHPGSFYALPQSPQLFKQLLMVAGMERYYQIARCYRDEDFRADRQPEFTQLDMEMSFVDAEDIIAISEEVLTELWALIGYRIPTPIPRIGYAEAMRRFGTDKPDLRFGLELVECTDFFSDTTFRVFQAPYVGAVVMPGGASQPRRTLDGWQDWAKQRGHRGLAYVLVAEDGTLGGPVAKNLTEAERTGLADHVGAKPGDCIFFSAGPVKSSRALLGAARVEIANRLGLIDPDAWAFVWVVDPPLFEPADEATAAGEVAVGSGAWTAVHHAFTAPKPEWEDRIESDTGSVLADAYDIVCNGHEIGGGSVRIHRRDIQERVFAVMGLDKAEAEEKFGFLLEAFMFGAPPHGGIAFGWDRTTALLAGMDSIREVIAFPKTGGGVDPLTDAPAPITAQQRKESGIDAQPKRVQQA

[2] = biological target: Shiga toxin 2 (Escherichia coli O157:H7) (UniProt P09385+P09386); test: E. coli 0.157:H7 Shiga Toxin SOP - stx2 screening assay; format: functional; design: scale not given: direction of the effect not stated beside the values; settings: 30 µM

SMILES | Percent Effect [1] [%] | Percent Effect [2] [%]
Cc1cc(-c2cnn(CCNC(=O)C3CCCO3)c2C2CC2)on1 (configuration not stated) | -4.09 | 7.9
O=C(c1ccccc1-n1cccn1)N1CCCN(c2cccnn2)CC1 | 0.98 | 33
Cc1cc(C)n(C2CN(CC(=O)N3CCOCC3)C2)n1 | -0.655 | 9.68
O=C1CC2(CCCNC2)C(=O)N1Cc1ccc(F)cc1 (configuration not stated) | 3.3 | -4.45
CCOc1ncccc1C(=O)N1CCCC(c2nccn2CCOC)C1 (configuration not stated) | -4.25 | -0.308
Cc1csc(C2CCCN(C(=O)c3ccc(=O)n(C)n3)C2)n1 (configuration not stated) | 3.09 | -15.3
Cc1ccc(Nc2nccc(C3CN(CC(N)=O)C3)n2)nc1 | -1.29 | -33.3
CCc1nnc2n1CCN(C(=O)c1ccc(-c3ccco3)nc1C)C2 | -3.2 | -27.7
COCCN1CCN(Cc2cccc(C(N)=O)c2)CC1C (configuration not stated) | -1.6 | -42.8
O=C(c1ccc[nH]1)N1C[C@H](OCc2cccnc2)[C@H]2COC[C@H]21 | 2.69 | -6.45
CN1CCCC1CNC(=O)CCCOCc1ccccc1 (configuration not stated) | 0.589 | 23.4
CC(C(=O)N1CCCN(c2ccc(C#N)cc2)CC1)n1ccnc1 (configuration not stated) | -2.92 | 4.39
CCC1CN(C(=O)c2ccc(Cl)cc2O)CCN1C(C)C (configuration not stated) | -3.56 | 5.13
c1ncn(CC2CCCN2Cc2cn3ccsc3n2)n1 (configuration not stated) | -3.37 | -3.31
C[C@@H]1CN(C(=O)c2cnc(C3CC3)nc2)CC[C@@]1(O)C1CCOCC1 | 1.53 | 0.847
Cc1c(Br)cccc1C(=O)NC(C)CN1CCCC1=O (configuration not stated) | -1.01 | 1.67
Cn1ccnc1CN1CCN(CC(O)c2cccc(F)c2)CC1 (configuration not stated) | 1.53 | 14
COc1ccc(F)cc1CN1CCCC(c2cc(C(N)=O)[nH]n2)C1 (configuration not stated) | -5.13 | 1.05
CC(Cn1ccnc1)NC(=O)NCCc1ccc2c(c1)OCCO2 (configuration not stated) | -0.516 | 2.84

SMILES | Percent Effect [1] [%] | Percent Effect [2] [%]
COCC(NC(=O)c1cnn(C)c1)c1cccc(C(F)(F)F)c1 (configuration not stated) | -1.9 | -12.8
COc1cc(CNCc2c(C(C)C)nn(C)c2N(C)C)ccn1 | 0.522 | 22.2
CCNc1cc2c(nn1)CCN(C(=O)c1ccnc(N(C)C)c1)C2 | 0.611 | 3.23
Cc1ccsc1C(=O)N1CC(C(=O)N2CCOCC2)C2(CCOCC2)C1 (configuration not stated) | 7.88 | -8.92
Cn1ccnc1CN1CCN(CC(=O)NCC(F)(F)F)CC1 | 1.97 | 18.6
O=C(NCCN1CCC(c2cccs2)CC1)Nc1cccs1 | -7.93 | -125
Cc1cc(N2CCC(N(C)C(=O)c3ccccc3)CC2)nc(C)n1 | -5.32 | -9.61
CCn1c(C(=O)N2CCN(C(=O)COC)CC2)cc2ccccc21 | -7.07 | -41.5
Cc1cc(C2CCCN(CCCS(=O)(=O)c3ccccc3)C2)n[nH]1 (configuration not stated) | 3.14 | 4.75
Cc1nc(CN2CCCC(N(C)Cc3cscn3)C2)no1 (configuration not stated) | 4.73 | -14.1
O=C(c1ccc2c(c1)OCO2)N1CCN(c2cnccn2)CC1 | -4.12 | -14.6
Cc1cc(C(=O)N2CCC(c3nccn3Cc3ccncc3)CC2)no1 | 10.1 | 4.34
CC(=O)Nc1ccc(CNC2CC(=O)N(Cc3cccc(F)c3)C2)cc1 (configuration not stated) | -2.06 | -10.3
Fc1cccnc1CN1CCCCC1c1ccn2ccnc2n1 (configuration not stated) | 1.4 | -17.1
O=C(CC1CCCO1)NCc1ccccc1Cn1cncn1 (configuration not stated) | -3.17 | 31.5
COCCNC(=O)c1cc2c(s1)CCN2C(=O)c1ccccc1 | 0.0582 | -56.3
O=C(Nc1ncn(CC(=O)N2CCCCCC2)n1)C1CCCO1 (configuration not stated) | -0.233 | 29.5
Cc1noc(C)c1C1CCCN1C(=O)CN1CC2(CCNCC2)OC1=O (configuration not stated) | -0.658 | -21
Cc1ccccc1-n1ncc(C(=O)N2CCCC2c2cnn(C)c2)c1C (configuration not stated) | 0.583 | 10.1

SMILES | Percent Effect [1] [%] | Percent Effect [2] [%]
COCC(=O)N1CCC(c2cccc(Cc3ccc(F)cc3)n2)CC1 | 1.18 | -10.6
CCn1nccc1CNC(=O)C(C)n1cc2c(n1)c(C)nn2C (configuration not stated) | -5.02 | -29.4
CCc1nc(CC(=O)N2CCn3c(nnc3C(F)(F)F)C2)cs1 | 1.3 | 17.9
c1cnnc(NCC2CN(CCN3CCCCC3)CCO2)c1 (configuration not stated) | -4.13 | -5.19
CCC(O)CN1CCN(C(=O)c2cccn2Cc2cccs2)CC1 (configuration not stated) | 0.685 | 9.26
CN(c1ccc(C(C)(C)C)cc1)S(=O)(=O)c1cc(C(=O)O)cs1 | 1.85 | 12.9
Cc1cnn(CC2CCCN2Cc2nc3ccccc3nc2C)c1 (configuration not stated) | -1.82 | -1.37
O=C(NCCOc1ccc(Cl)cc1)N1CCS(=O)(=O)CC1 | -4.21 | 5.32
CCc1cc(NC2CCN(S(C)(=O)=O)CC2)n2nc(C)c(C)c2n1 | 1.78 | -16
CSCC(CCO)NC(=O)Nc1cc(Br)ccc1C (configuration not stated) | 3.02 | -10.3
COCCn1nc(C(=O)N(C)Cc2cnn(C)c2)ccc1=O | -3.74 | 9.25
CN(C)CC1CSCCCN1C(=O)c1ccc(=O)[nH]c1 (configuration not stated) | 0.539 | 3.65
Cc1nc(CN2CCOC(Cn3cncn3)C2)nc2ccccc12 (configuration not stated) | -2.91 | 16.4
COc1cc(C(=O)NS(=O)(=O)c2cccc(C#N)c2)ccc1C | -2.04 | -1.16
COc1ccc(CN2CC[C@H]3[C@H]2CCN3C(=O)c2cnn(C)c2)cc1 | -0.229 | -7.37
O=C(CN1CCCCC1C1OCCO1)Nc1ccc(F)c(F)c1 (configuration not stated) | 3.65 | 3.89
CCn1ncc2c1C(COC)CN(Cc1ccc(OC)cc1)C2 (configuration not stated) | -4.44 | -3.46
CN1CCC(CCNC(=O)c2ccc(N(C)S(C)(=O)=O)cc2Cl)CC1 | 1.1 | -50.8
